Laboratory results taken from the supplement of paper PMC12669032.
“And” between values parts separate entries of the source, which are not always exact repeats. Identical values can stand only once. A number with no mark means an inactive call.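 Rule for the calls: active = AUC reduced over 20% with Padj below 0.05 in at least 2 of 3 replicates; inactive = otherwise.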

The molecules below were run on Odoribacter splanchnicus (assay: growth AUC relative to DMSO control (median of replicates) (fraction); higher = more growth (less inhibition), active = hit call of the paper). Conditions: 20 µM; 24 h.
Procedure, shortened: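 In round-bottom 96-well plates sealed with pierced gas-permeable seals, gut bacterial monocultures in mGAM were grown anaerobically at 37 °C from OD600 0.05 with 20 µM compound (1% DMSO). OD600 readings were taken hourly for 24 h, and the minimum OD was set to 0. Area under the growth curve was then normalised to the plate median of solvent-only wells, or to row and column medians on the industrial chemical plate. The value given is the median of three biological replicates grown on separate days.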

Compound | growth AUC
COP(N)(=O)SC (centres undefined) | 1.04
COc1cc(OC)n2nc(S(=O)(=O)Nc3c(Cl)ccc(C)c3Cl)nc2n1 | 1.02
CC(C)N(C(=O)SCC(Cl)=C(Cl)Cl)C(C)C | 0.944
O=S(=O)(c1ccc(O)cc1)c1ccc(O)cc1 | 0.914
CN(C)NC(=O)CCC(=O)O | 0.989
CCN(CC)c1nc(C)cc(OP(=S)(OC)OC)n1 | 0.966
Clc1cccc(Cl)c1Cl | 1
CCN(CC)C(=S)[S-].O.O.O.[Na+] | 1
C#CCC1=C(C)C(OC(=O)C2C(C=C(C)C)C2(C)C)CC1=O (centres undefined) | 1.11
CCOc1ccccc1OS(=O)(=O)NC(=O)Nc1nc(OC)cc(OC)n1 | 1.15
CNC(=O)Oc1cc(C)cc(C(C)C)c1 | 1.11
CCCCN(CC)c1c([N+](=O)[O-])cc(C(F)(F)F)cc1[N+](=O)[O-] | 1.05
O=C(O)CCl | 0.986
CC[C@H](C)[C@H]1O[C@]2(C=C[C@@H]1C)C[C@@H]1C[C@@H](C/C=C(\C)[C@@H](O[C@H]3C[C@H](OC)[C@@H](O[C@H]4C[C@H](OC)[C@@H](NC)[C@H](C)O4)[C@H](C)O3)[C@@H](C)/C=C/C=C3\CO[C@@H]4[C@H](O)C(C)=C[C@@H](C(=O)O1)[C@]34O)O2.O=C(O)c1ccccc1 | 1.06
CON(C)C(=O)Nc1ccc(Cl)c(Cl)c1 | 0.981
CCCCOC(=O)[C@@H](C)Oc1ccc(Oc2ccc(C#N)cc2F)cc1 | 1
Clc1cc(Cl)c(Cl)c(Cl)c1 | 1.08
CN(C)C(=O)Nc1cccc(C(F)(F)F)c1 | 1.07
CN(C)C(=O)Nc1cccc(OC(=O)NC(C)(C)C)c1 | 0.551 (active)
CCOP(=O)(NC(C)C)Oc1ccc(SC)c(C)c1 (centres undefined) | 0.954

Compound | growth AUC
ClCC(Br)CBr (centres undefined) | 1.02
O=[N+]([O-])c1c(Cl)c(Cl)cc(Cl)c1Cl | 1.02
CCS(=O)c1c(C#N)nn(-c2c(Cl)cc(C(F)(F)F)cc2Cl)c1N (centres undefined) | 0.971
CNC(=O)Oc1cccc2c1OC(C)(C)C2O (centres undefined) | 1.02
CCOP(=O)(SC(C)CC)N1CCSC1=O (centres undefined) | 1.04
CCOP(=O)(OCC)ON1C(=O)c2cccc3cccc(c23)C1=O | 0.484 (active)
O=C(O)C(F)(F)C(F)(F)C(F)(F)C(F)(F)C(F)(F)C(F)(F)F | 1
O=S1OC[C@@H]2[C@H](CO1)[C@]1(Cl)C(Cl)=C(Cl)[C@@]2(Cl)C1(Cl)Cl (some centres undefined) | 0.949 and 0.879
O=C(O)c1ccccc1C(=O)Nc1cccc2ccccc12 | 1.06
CCCCN(CCCC)SN(C)C(=O)Oc1cccc2c1OC(C)(C)C2 | 1
C[n+]1ccc(-c2cc[n+](C)cc2)cc1.O.[Cl-].[Cl-] | 0.873
CCC(C)(CC)c1cc(NC(=O)c2c(OC)cccc2OC)on1 | 1.04
CNC(=O)Oc1cc(C)c(SC)c(C)c1 | 1.11
COC(=O)C(C)(Cl)Cl | 0.956
Cc1cc(Cl)ccc1N=CN(C)C | 1.01
Nc1cc(Cl)cc(Cl)c1 | 0.893
CCCCCCCCCc1ccc(O)cc1 | 0.841
COc1c(Cl)ccc(Cl)c1Cl | 1
CC(C)(C)c1cc([N+](=O)[O-])cc([N+](=O)[O-])c1O | 0.722
